This note sets out measurements from PubChem BioAssay.

Activity calls are given as the source filed them.

Experiment [1] has as its system Plasmodium falciparum Sir2 (PF13_0152, Sir2A). Nature of the experiment: pfSir2 binders on small-molecule microarrays, primary screen, biochemical, small-molecule microarray, 635 nm fluorescence (AID 1098).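 Further: score merges spot fluorescence intensity with its signal-to-noise ratio.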 The conditions noted are these: small-molecule microarray binding, fluorescence 635 nm; higher = more signal.
Experiment [2] in a line: small-molecule microarray binders of probe aDKK1, primary screen, biochemical, biotinylated probe, 635/667 nm fluorescence (AID 1099).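 Further: score merges 667nm spot fluorescence with signal to noise across triplicate slides.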 The conditions noted are these: higher = more signal.
Experiment [3] is described as follows: small-molecule microarray binders of probe aCHRDL2, primary screen, biochemical, biotinylated probe, 635/667 nm fluorescence (AID 1100). The conditions noted are these: higher = more signal.
Experiment [4] in a line: splicing luciferase reporter signal modulators, primary screen, spliceosome inhibition project, cell-based, HEK293, splice +/- reporter (AID 1101).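 Further: HEK293 cells carrying a splicing-competent luciferase reporter gene; test concentration not given here.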 The conditions noted are these: luminescence, 24 h, higher = more signal, called active from +8 up or from −8 down. (In general: A reporter such as luciferase makes a cellular process visible.)
In experiment [5] the target is Fibroblast growth factor 10 (Homo sapiens) (UniProt O15520). Kind of experiment: FGF10 binders on small-molecule microarrays, primary screen, biochemical, small-molecule microarray, 635 nm fluorescence (AID 1102). To be noted: FGF10 binding, fluorescence 635 nm, higher = more signal.
Chain of Fibroblast growth factor 10 (Homo sapiens) (O15520 whole entry, looked up): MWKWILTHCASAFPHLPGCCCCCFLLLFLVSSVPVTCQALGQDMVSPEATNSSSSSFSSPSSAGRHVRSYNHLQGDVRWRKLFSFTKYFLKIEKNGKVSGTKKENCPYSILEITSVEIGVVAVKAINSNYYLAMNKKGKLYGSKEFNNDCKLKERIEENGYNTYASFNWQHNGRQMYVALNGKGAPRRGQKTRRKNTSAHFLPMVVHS
The test system of experiment [6] is glycogen synthase kinase-3 (GSK3A per assay name; protocol says GSK3B). Kind of experiment: GSK3 binders on small-molecule microarrays, primary screen, biochemical, small-molecule microarray, 635 nm fluorescence, GSK3A (AID 1103). Further: the record names both GSK3A and GSK3B. To be noted: small-molecule microarray binding, fluorescence 635 nm; higher = more signal.
For experiment [7], the target named is Epidermal growth factor receptor (Homo sapiens) (UniProt P00533). Nature of the experiment: EGFR binders on small-molecule microarrays, primary screen, biochemical, small-molecule microarray, 635 nm fluorescence (AID 1104).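 Further: score merges 667 nm emission intensity with spot signal to noise over triplicate slides.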 To be noted: EGFR binding, higher = more signal.
Chain of Epidermal growth factor receptor (Homo sapiens) (P00533 whole entry, looked up): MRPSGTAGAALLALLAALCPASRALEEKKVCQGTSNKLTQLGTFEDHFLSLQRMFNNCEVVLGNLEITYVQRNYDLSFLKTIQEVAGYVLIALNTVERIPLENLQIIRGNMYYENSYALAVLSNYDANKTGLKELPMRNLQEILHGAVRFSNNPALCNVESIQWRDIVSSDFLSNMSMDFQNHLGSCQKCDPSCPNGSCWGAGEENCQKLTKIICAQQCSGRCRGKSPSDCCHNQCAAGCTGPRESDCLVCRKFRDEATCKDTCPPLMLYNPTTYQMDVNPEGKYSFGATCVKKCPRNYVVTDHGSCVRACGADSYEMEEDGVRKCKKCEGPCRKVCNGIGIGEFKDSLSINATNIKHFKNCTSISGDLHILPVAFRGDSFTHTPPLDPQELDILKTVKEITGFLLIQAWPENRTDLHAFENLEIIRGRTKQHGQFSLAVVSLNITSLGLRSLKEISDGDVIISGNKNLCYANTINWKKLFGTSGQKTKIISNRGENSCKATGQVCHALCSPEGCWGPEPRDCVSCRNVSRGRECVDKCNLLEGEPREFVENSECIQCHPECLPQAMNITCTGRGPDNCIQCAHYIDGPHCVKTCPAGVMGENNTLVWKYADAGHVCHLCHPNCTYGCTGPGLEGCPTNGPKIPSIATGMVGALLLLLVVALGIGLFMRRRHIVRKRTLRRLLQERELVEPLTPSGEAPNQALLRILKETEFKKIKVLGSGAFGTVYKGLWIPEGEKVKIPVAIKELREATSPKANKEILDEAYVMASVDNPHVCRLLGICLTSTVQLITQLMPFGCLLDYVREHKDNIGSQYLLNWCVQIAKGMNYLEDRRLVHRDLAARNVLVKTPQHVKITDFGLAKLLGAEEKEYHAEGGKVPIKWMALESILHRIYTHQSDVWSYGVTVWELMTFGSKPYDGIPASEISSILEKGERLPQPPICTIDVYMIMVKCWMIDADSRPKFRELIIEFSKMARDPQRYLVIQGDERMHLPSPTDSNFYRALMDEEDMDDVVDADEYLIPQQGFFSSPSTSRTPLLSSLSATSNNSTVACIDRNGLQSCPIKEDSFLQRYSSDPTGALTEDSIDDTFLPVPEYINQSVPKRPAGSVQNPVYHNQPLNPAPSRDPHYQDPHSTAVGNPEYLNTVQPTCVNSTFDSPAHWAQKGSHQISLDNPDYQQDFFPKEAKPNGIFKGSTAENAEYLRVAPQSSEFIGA
Experiment [8] deals with Follistatin-related protein 3 (Homo sapiens) (UniProt O95633). Nature of the experiment: FSTL3 binders on small-molecule microarrays, primary screen, biochemical, small-molecule microarray, 635 nm fluorescence (AID 1105).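 Further: score merges emission near 667 nm and signal to noise per printed spot across three slides.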 To be noted: FSTL3 binding, higher = more signal.
Chain of Follistatin-related protein 3 (Homo sapiens) (O95633 whole entry, looked up): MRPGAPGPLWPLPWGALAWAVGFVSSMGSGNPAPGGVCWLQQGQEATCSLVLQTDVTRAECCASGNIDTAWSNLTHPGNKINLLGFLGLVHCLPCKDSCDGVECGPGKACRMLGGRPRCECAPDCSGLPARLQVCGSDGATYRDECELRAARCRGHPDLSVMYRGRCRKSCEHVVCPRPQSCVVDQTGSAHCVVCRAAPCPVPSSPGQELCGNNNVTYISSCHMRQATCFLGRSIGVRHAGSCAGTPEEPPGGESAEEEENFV
The target in experiment [9] is Dickkopf-related protein 1 (Homo sapiens) (UniProt O94907). Nature of the experiment: DKK1 binders on small-molecule microarrays, primary screen, biochemical, small-molecule microarray, 635 nm fluorescence scan (AID 1106).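 Further: score merges emission near 667 nm with signal to noise over three replicate slides.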 The conditions noted are these: DKK1 binding, higher = more signal.
Chain of Dickkopf-related protein 1 (Homo sapiens) (O94907 whole entry, looked up): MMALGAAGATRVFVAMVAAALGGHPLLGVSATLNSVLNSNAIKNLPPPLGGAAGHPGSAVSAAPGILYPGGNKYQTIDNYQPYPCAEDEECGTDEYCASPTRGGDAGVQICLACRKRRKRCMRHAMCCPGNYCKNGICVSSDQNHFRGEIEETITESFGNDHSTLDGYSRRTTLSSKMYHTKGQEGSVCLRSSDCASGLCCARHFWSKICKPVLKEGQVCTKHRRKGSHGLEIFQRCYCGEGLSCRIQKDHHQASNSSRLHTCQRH
The test system of experiment [10] is Inhibin beta A chain (activin A). Kind of experiment: INHBA (activin A) binders on microarrays, primary screen, biochemical, small-molecule microarray, 635 nm fluorescence scan (AID 1107).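 Further: mouse activin A protein probed at 4.33 µg/mL on printed slides; score merges bound-protein fluorescence near 667 nm with spot signal-to-noise.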 To be noted: small-molecule microarray binding, higher = more signal.
For experiment [11], the system named is Human papillomavirus type 1a protein E7 (residues 44-93). Kind of experiment: HPV1a E7 fragment binders on microarrays, primary screen, biochemical, small-molecule microarray, residues 44-93, 635 nm fluorescence (AID 1108).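 Further: E7 fragment applied at 1 µg/mL in TBST for 1 h at 4 C; score combines spot fluorescence with its signal to noise ratio.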 The conditions noted are these: small-molecule microarray binding, fluorescence 635 nm; higher = more signal.
Experiment [12] can be described thus: modulators of HCV replicon luciferase signal, primary screen, HCV replication inhibitor project, Huh7 cells, luciferase reporter (AID 1109).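 Further: huh7 hepatoma cells harbouring a luciferase neomycin HCV replicon reporter; luciferase luminescence as measure of HCV replicon replication; test concentration not given here.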 The conditions noted are these: 48 h, higher = more signal. In general terms: A replicon is a self-replicating genome or part of one, used to study replication in cells.
Experiment [13] concerns the target Left-right determination factor 2 (Homo sapiens) (UniProt O00292). Nature of the experiment: LEFTY2 binders on small-molecule microarrays, primary screen, biochemical, small-molecule microarray, 635 nm fluorescence scan (AID 1110). To be noted: LEFTY2 binding, higher = more signal.
Experiment [14] concerns the target Calmodulin-1 (Homo sapiens) (UniProt P0DP23). Kind of experiment: CALM1 binders on microarrays, EGTA buffer, profiling panel, biochemical, small-molecule microarray, Cy5-labelled CALM1 (AID 1111).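 Further: labelled calmodulin applied in Tris saline Tween buffer holding calcium plus EGTA and DTT.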 The conditions noted are these: Cy5-CALM1 binding fluorescence, higher = more signal.
Experiment [15] shares this target. Kind of experiment: calcium-bound CALM1 binders on microarrays, profiling panel, artefact control for SMM control-protein annotation, biochemical, small-molecule microarray, Cy5-labelled CALM1, plus calcium (AID 1112).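 Further: score merges spot fluorescence with signal to noise from triplicate slides.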 To be noted: Cy5-CALM1 binding fluorescence, higher = more signal.
The nature of experiment [16]: small-molecule microarray binders of probe aWnt5a, primary screen, biochemical, biotinylated probe, 635/667 nm fluorescence (AID 1113).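 Further: score merges 667 nm fluorescence intensity with signal-to-noise per printed feature.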 The conditions noted are these: higher = more signal.
Experiment [17] in a line: small-molecule microarray binders of probe aShh, primary screen, biochemical, biotinylated probe, 635/667 nm fluorescence (AID 1114).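 Further: probe is biotin-labelled aShh protein from a stem cell growth factor screen; measures binding of labelled protein to compounds printed on the slide; score merges feature fluorescence at 667 nm with signal-to-noise.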 The conditions noted are these: higher = more signal.
Experiment [18] in a line: small-molecule microarray binders of probe aNog, primary screen, biochemical, biotinylated probe, 635/667 nm fluorescence (AID 1115).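 Further: probe is biotinylated aNog protein used at 0.15 µg/mL for 1 h at 4 C; z-score combines 667 nm fluorescence of each spot with its signal to noise.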 To be noted: higher = more signal.
In experiment [19] the target is Torsin-1A-interacting protein 1 (Homo sapiens) (UniProt Q5JTV8). Nature of the experiment: LAP1 binders from COS7 cell lysate, primary screen, small-molecule microarray, 635/667 nm fluorescence (AID 1116). The conditions noted are these: COS7-hLAP1 lysate binding, 635 nm fluorescence, higher = more signal.
Chain of Torsin-1A-interacting protein 1 (Homo sapiens) (Q5JTV8 whole entry, looked up): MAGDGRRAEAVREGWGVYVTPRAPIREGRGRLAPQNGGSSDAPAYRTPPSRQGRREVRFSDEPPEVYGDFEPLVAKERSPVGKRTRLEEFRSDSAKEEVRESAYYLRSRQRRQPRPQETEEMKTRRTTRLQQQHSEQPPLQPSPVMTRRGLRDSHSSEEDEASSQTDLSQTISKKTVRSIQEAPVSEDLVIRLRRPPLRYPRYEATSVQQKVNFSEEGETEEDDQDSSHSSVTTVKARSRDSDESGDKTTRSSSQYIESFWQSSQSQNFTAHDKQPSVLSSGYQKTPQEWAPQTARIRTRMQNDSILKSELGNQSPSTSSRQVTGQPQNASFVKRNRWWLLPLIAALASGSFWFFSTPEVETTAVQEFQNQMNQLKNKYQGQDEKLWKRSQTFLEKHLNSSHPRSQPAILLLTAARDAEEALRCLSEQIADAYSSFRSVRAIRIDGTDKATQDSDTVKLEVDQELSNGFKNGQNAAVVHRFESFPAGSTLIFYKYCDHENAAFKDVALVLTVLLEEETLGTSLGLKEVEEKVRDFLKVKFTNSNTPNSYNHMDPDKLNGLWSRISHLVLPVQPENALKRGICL
Experiment [20] concerns the target Alpha-bungarotoxin (Bungarus multicinctus) (UniProt P60615). Kind of experiment: alpha-bungarotoxin binders on microarray, profiling panel, artefact control for SMM control protein annotation, biochemical, small-molecule microarray, Alexa647 label, 635/667 nm fluorescence (AID 1117). To be noted: alpha-BTX-A647 binding fluorescence, higher = more signal.

Chain of Left-right determination factor 2 (Homo sapiens) (O00292 whole entry, looked up): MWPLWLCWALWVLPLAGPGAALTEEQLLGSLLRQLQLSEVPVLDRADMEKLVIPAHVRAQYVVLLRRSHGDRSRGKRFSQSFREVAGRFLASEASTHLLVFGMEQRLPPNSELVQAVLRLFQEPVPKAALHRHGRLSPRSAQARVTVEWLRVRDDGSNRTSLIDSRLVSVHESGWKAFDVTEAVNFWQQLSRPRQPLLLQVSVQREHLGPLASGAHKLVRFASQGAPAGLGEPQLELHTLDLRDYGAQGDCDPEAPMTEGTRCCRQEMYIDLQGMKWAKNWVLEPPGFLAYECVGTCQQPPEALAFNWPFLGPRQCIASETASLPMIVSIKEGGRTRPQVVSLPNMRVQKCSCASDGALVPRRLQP
Chain of Alpha-bungarotoxin (Bungarus multicinctus) (P60615 whole entry, looked up): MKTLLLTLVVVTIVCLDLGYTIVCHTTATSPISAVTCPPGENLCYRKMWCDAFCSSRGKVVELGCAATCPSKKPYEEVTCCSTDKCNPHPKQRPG

As to `COc1ccc([Si](C)(C)[C@H]2[C@H](CC(=O)N(CCO)Cc3ccccc3)O[C@@]3(C(=O)N(c4ccccc4)c4ccccc43)[C@@H]2C)cc1`, the composite z-score in experiment [1] was 0.717; in experiment [2] it was -0.202; in experiment [3], -0.0698; in [5] it was 0.889; in experiment [6], 0.289; in [7], 0.686. Besides, the composite z-score in [8] was 1.09; in experiment [9] it was 0.415; in experiment [10], 0.841; in [11], 1.32; in experiment [13], 0.753; in [14], 0.503. The composite z-score in experiment [15] was -0.0244; in [16] it was -0.104; in experiment [17], 0.0022; in experiment [18], -0.519; in [19] it was 0.105; in experiment [20], 1.17. Also, the z-score is -1.5 (inactive) in experiment [4] and -5.19 in experiment [12].

Regarding `COC(=O)[C@@]1(Cc2ccc(F)cc2)[C@H]2c3cc(C(=O)N(C)C)n(CCF)c3C[C@H]2CN1C(=O)c1ccccc1`, the composite z-score in experiment [1] is -0.0822; in [2], 0.9; in experiment [3] it was 0.987; in experiment [5] it was 0.295; in experiment [6] it was 0.139; in [7], -0.0604. For the same compound, the composite z-score in [8] is -0.0956; in [9], -0.256; in experiment [10], 0.856; in experiment [11], -0.999; in experiment [13], -0.0571; in experiment [14] it was 0.838. Moreover, the composite z-score in experiment [15] stood at 0.55; in [16], 0.0657; in [17], 0.337; in experiment [18], 0.787; in experiment [19], 0.163; in experiment [20], 0.3. The z-score in experiment [4] was -1.66 (inactive); in [12], -1.38.

Consider `COc1ccc(C(=O)Nc2cccc(CN3C(=O)[C@]4(O[C@H](CC(=O)N(CCO)Cc5ccccc5)[C@@H]([Si](C)(C)c5ccc(OC)cc5)[C@@H]4C)c4ccccc43)c2)cc1`, for which the composite z-score in [1] is 1.12; in experiment [2], -0.275; in experiment [3] it was 0.123; in experiment [5], 1.11; in experiment [6] it was -0.117; in experiment [7], 0.666. For the same compound, the composite z-score in experiment [8] was 0.702; in experiment [9], 0.649; in experiment [10], 0.794; in [11], 0.753; in [13], 0.546; in experiment [14] it was -0.0878. For the same compound, the composite z-score in experiment [15] is -0.342; in experiment [16] it was 0.093; in experiment [17], -0.0192; in experiment [18], -0.0315; in [19] it was 0.566; in experiment [20], 0.696. The z-score in [4] is 0.288 (inactive); in experiment [12], -3.73.

With `COC(=O)[C@]1(Cc2ccccc2N=[N+]=[N-])N=C(c2ccc(OCCCO)cc2)O[C@@H]1c1ccccc1CN=[N+]=[N-]`, the composite z-score in experiment [1] worked out at 0.843; in experiment [2], 2.44; in [3] it was 1.13; in [5], 0.975; in experiment [6] it was 0.712; in [7] it was 0.0466. Moreover, the composite z-score in [8] stood at 0.315; in experiment [9] it was 0.236; in experiment [10] it was 1.1; in [11], 1.37; in [13], 0.112; in experiment [14], 0.149. For the same compound, the composite z-score in experiment [15] was -0.529; in experiment [16] it was -0.148; in [17] it was -0.0324; in experiment [18] it was 1.14; in experiment [19] it was 1.3; in experiment [20], 0.874. In addition, the z-score in experiment [4] is 2.71 (inactive); in [12], -3.42.

As for `COc1ccc([Si](C)(C)[C@@H]2[C@@H](CC(=O)N3CCC[C@H]3CO)O[C@]3(C(=O)N(Cc4cccc(N5C(=O)c6cccc7cccc5c67)c4)c4ccccc43)[C@H]2C)cc1`, the composite z-score in [1] is 1.22; in experiment [2], -0.164; in experiment [3], 0.0325; in [5], 0.415; in [6], 0.0816; in experiment [7] it was 0.192. For the same compound, the composite z-score in experiment [8] was 0.402; in [9], 0.655; in [10], 0.608; in experiment [11], 1.29; in experiment [13], 0.456; in [14] it was 1.15. Also, the composite z-score in [15] is -0.226; in [16], -0.108; in [17], -0.0793; in experiment [18], -0.458; in [19], 2.23; in experiment [20], 0.669. Besides, the figures for the z-score in [4] and in [12] were -0.134 (inactive) and -2.11, respectively.
